We go through 18 compounds from paper PMC11062922 (Nature Chemical Biology, 2023).

Set-up in all cases: species or system human, MV4-11 + K-562 + COLO205 + SK-N-BE2 + OVCAR-8
The test system of assay [1] is ACVR1B. To be noted: read-out: apparent Kd, compound concentrations: 100 nM and 1000 nM (sheet 'Samples'), n = 1.
Assay [2] relates to ACVR1. Conditions: read-out: apparent Kd, compound concentrations: 100 nM and 1000 nM (sheet 'Samples'), n = 1.
For assay [3], the system named is DDR1. To be noted: read-out: apparent Kd, n = 1.
The subject of assay [4] is SIK2. To be noted: read-out: apparent Kd, compound concentrations: 100 nM and 1000 nM (sheet 'Samples'), n = 1.
Assay [5] has as its system SRC. Conditions: read-out: apparent Kd, compound concentrations: 100 nM and 1000 nM (sheet 'Samples'), n = 1.
Assay [6] deals with ZAK. To be noted: read-out: apparent Kd, compound concentrations: 100 nM and 1000 nM (sheet 'Samples'), n = 1.
For assay [7], the system named is DYRK1A. Conditions: read-out: apparent Kd, compound concentrations: 100 nM and 1000 nM (sheet 'Samples'), n = 1.
The test system of assay [8] is FLT3. To be noted: read-out: apparent Kd, compound concentrations: 100 nM and 1000 nM (sheet 'Samples'), n = 1.
For assay [9], the system named is GSK3A. To be noted: read-out: apparent Kd, compound concentrations: 100 nM and 1000 nM (sheet 'Samples'), n = 1.
For assay [10], the system named is FRK. To be noted: read-out: apparent Kd, compound concentrations: 100 nM and 1000 nM (sheet 'Samples'), n = 1.
Assay [11] deals with BTK. To be noted: read-out: apparent Kd; compound concentrations: 100 nM and 1000 nM (sheet 'Samples'), CATDS: 1.37109395342906E-2; n = 1.
In assay [12] the test system is CDK16. To be noted: read-out: apparent Kd; compound concentrations: 100 nM and 1000 nM (sheet 'Samples'), CATDS: 3.5928247701673299E-2; n = 1.
The test system of assay [13] is CDKL5. Conditions: read-out: apparent Kd, compound concentrations: 100 nM and 1000 nM (sheet 'Samples'), n = 1.
The test system of assay [14] is CSK. To be noted: read-out: apparent Kd, compound concentrations: 100 nM and 1000 nM (sheet 'Samples'), n = 1.
The test system of assay [15] is EGFR. To be noted: read-out: apparent Kd; compound concentrations: 100 nM and 1000 nM (sheet 'Samples'), CATDS: 2.2005426873151199E-2; n = 1.
For assay [16], the system named is LYN. To be noted: read-out: apparent Kd; compound concentrations: 100 nM and 1000 nM (sheet 'Samples'), CATDS: 2.0380924471609701E-2; n = 1.
In assay [17] the test system is GSK3B. To be noted: read-out: apparent Kd; compound concentrations: 100 nM and 1000 nM (sheet 'Samples'), CATDS: 0.25409844627903599; n = 1.
The subject of assay [18] is EPHA1. Conditions: read-out: apparent Kd; compound concentrations: 100 nM and 1000 nM (sheet 'Samples'), CATDS: 0.10844818822907799; n = 1.

Each structure is given as a SMILES string. Like-named read-outs stand apart in the source and are kept apart here.

For the compound `CN1C(=O)c2ccccc2N(C)c2nc(Nc3cnn(C4CCNCC4)c3)ncc21` [XMD-17-51], the potency estimated from few doses is 383 nM in [1] (CATDS: 2.1196121470028601E-2); 805 nM in [2] (CATDS: 1.6735726463305099E-2); 697 nM in assay [3] (compound concentrations: 100 nM and 1000 nM (sheet 'Samples'), CATDS: 1.7451025116255701E-2); 416 nM in assay [4] (CATDS: 2.05809527554131E-2); 875 nM in [5] (CATDS: 1.6357706357996601E-2).

Take `CCc1nc(-c2cccc(N(C)S(=O)(=O)c3ccccc3)c2)c(-c2ccnc(Nc3ccc(N4CCN(C(C)=O)CC4)nc3)n2)s1` [GSK1645895A]: in assay [6] (CATDS: 0.12983068767625999), the potency estimated from few doses was 2300 nM.

As to `O=C1N=C(NCCc2cccc(F)c2)S/C1=C\c1ccc2ncccc2c1` [RO4508344-000], the potency estimated from few doses in [7] (CATDS: 0.105735187935075) was 750 nM; in assay [8] (CATDS: 0.14042863340460501) it was 431 nM.

With `O=C1N=C(NCCc2ccccn2)S/C1=C\c1ccc2ncccc2c1` [RO4508346-000], in assay [7] (CATDS: 0.223400824962835), the potency estimated from few doses is 127 nM.

As for `Cl.O=C1N=C(NCc2ccccn2)S/C1=C\c1ccc2ncccc2c1` [RO4874953-001], the figures for the potency estimated from few doses in assay [7] (CATDS: 0.10050944146971801) and in assay [9] (CATDS: 8.1690756727002906E-2) were 893 nM and 1370 nM, respectively.

For `COc1ccccc1CCNC1=NC(=O)/C(=C/c2ccc3ncccc3c2)S1` [RO4503316-000], the potency estimated from few doses in assay [7] (CATDS: 0.20132255504791199) is 128 nM.

Regarding `NC(=O)c1cccc(Nc2nccc(Nc3cccc4[nH]ncc34)n2)c1` [GW782612X], the results for the potency estimated from few doses in assay [1] (CATDS: 5.6390113546044701E-2), in assay [2] (CATDS: 0.10376431199902) and in [10] (CATDS: 5.5821190853221701E-2) were 401 nM, 122 nM and 411 nM, respectively.

For `COc1ccccc1CNC1=NC(=O)/C(=C/c2ccc3ncccc3c2)S1` [RO4503315-000], the potency estimated from few doses in assay [7] (CATDS: 8.6327639243549595E-2) is 596 nM.

On to `CC(C)c1nc(-c2cccc(NS(=O)(=O)c3ccccc3)c2)c(-c2ccnc(Nc3ccc4c(c3)CN(C)CC4)n2)s1` [GSK1649598A], for which the potency estimated from few doses is 628 nM in [1] (CATDS: 1.6553743316138101E-2); 1250 nM in assay [2] (CATDS: 1.3619919375172601E-2); 1210 nM in [11]; 112 nM in assay [12]; 101 nM in assay [13] (CATDS: 3.80366995063171E-2); 433 nM in [14] (CATDS: 1.8899514592430999E-2). Moreover, the potency estimated from few doses was 1520 nM in assay [3] (compound concentrations: 100 nM and 1000 nM (sheet 'Samples'), CATDS: 1.30172526981645E-2); 298 nM in assay [15]; 338 nM in assay [10] (CATDS: 2.08537323275855E-2); 358 nM in [16]; 653 nM in assay [4] (CATDS: 1.6344481967555599E-2); 960 nM in assay [5] (CATDS: 1.45663528778369E-2). For the same compound, the potency estimated from few doses in assay [6] (CATDS: 1.7977927791487699E-2) is 495 nM.

As for `O=C1N=C(NCc2ccccc2)S/C1=C\c1ccc2ncccc2c1` [RO4442080-000], the potency estimated from few doses in assay [7] (CATDS: 9.0282965342826302E-2) is 1320 nM.

For `COc1ccc(-n2cnc3c(N)ncnc32)cc1` [SKF-97236], in assay [8] (CATDS: 0.20462680651790399), the potency estimated from few doses was 598 nM.

Consider `O=C1N=C(NCCc2cccc(Cl)c2)S/C1=C\c1ccc2ncccc2c1` [RO4509201-000], for which the potency estimated from few doses in assay [7] (CATDS: 6.6454923664205107E-2) was 945 nM; in assay [8] (CATDS: 6.3899678732730503E-2) it was 1060 nM.

As to `CCn1cc(-c2ccnc3[nH]c(-c4cccc(CN(C)C)c4)cc23)c(-c2ccc(NC(=O)N(C)C)cc2)n1` [GSK1070916], in assay [3] (compound concentrations:100 nM and 1000 nM (sheet 'Samples')), the potency estimated from few doses is 869 nM.

For `Cn1cc(C2=C(c3cn(CCCO)c4ccccc34)C(=O)NC2=O)c2ccccc21` [RO0317377-000], the figures for the potency estimated from few doses in assay [9] (CATDS: 0.248455440441466) and in [17] were 311 nM and 301 nM, respectively.

As for `COc1cc(Nc2ccnc3cc(-c4ccncc4)ccc23)cc(OC)c1OC.Cl` [GW494610A], the potency estimated from few doses in [1] (CATDS: 6.2055393770244598E-2) was 76.5 nM; in assay [2] (CATDS: 8.6839126385756693E-2), 38.3 nM; in assay [14] (CATDS: 2.2928225838280001E-2) it was 1390 nM; in assay [18] it was 25.4 nM; in [4] (CATDS: 2.3854628716910201E-2) it was 1170 nM.

In the case of `CNC1=NC(=O)/C(=C/c2ccc3ncccc3c2)S1` [RO4595949-000], the potency estimated from few doses in assay [13] (CATDS: 4.9375621350065603E-2) is 2150 nM; in assay [7] (CATDS: 0.10780330705145599) it was 209 nM.

For `O=C1N=C(NCC(CO)c2ccccc2)S/C1=C\c1ccc2ncccc2c1` (stereo not shown) [RO4582641-000], the potency estimated from few doses in [13] (CATDS: 6.3730815830875698E-2) is 1510 nM; in [7] (CATDS: 9.2693691803080097E-2), 353 nM.

For the compound `O=C1N=C(N[C@@H](CO)c2ccccc2)S/C1=C\c1ccc2ncccc2c1` [RO4554340-000], the potency estimated from few doses in [7] (CATDS: 0.16734351378465701) was 1030 nM.
